For eight molecules, Potency and outcome results are on record in PubChem BioAssay (Tox21).

A short description of assay [1]: qHTS assay to identify small molecule antagonists of the sonic hedgehog signaling (Shh) pathway (AID 1259369; calls by dose curve; note: nearly all actives have a fitted effect of over 45% in size; note: potency is the fitted concentration of half-maximal effect). In short, it runs like this:
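NIH/3T3-derived Gli1-Luc reporter cells plated 4 h, dosed with compound, then stimulated with conditioned medium for 24 h at 37 C. Firefly luciferase luminescence read after 30 min with detection reagent at room temperature.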
(In qHTS, concentration-response curves come from the screen itself.)

In assay [2] the target is Estrogen receptor beta (Homo sapiens) (UniProt Q92731). The assay can be described thus: qHTS assay to identify small molecule agonists of the estrogen receptor beta (ER-beta) signaling pathway (AID 1259377; active = well fitted activation curve with a large enough effect in the signal ratio in the repeat runs, not every such curve was filed as active; the % refers to the signal ratio). The gist of the method: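 In HEK293T cells bearing a UAS-beta-lactamase reporter under ER-beta control, DMSO-delivered compounds were incubated for 16 hr at 37C. Activity was detected as fluorescence 2 hours after LiveBLAzer B/G FRET substrate addition.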

Assay [3] shares this target. The assay can be described thus: qHTS assay to identify small molecule antagonists of the estrogen receptor beta (ER-beta) signaling pathway (AID 1259378; active = well fitted inhibition curve with a large enough effect in the signal ratio in the repeat runs, not every such curve was filed as active; the % refers to the signal ratio). In short, it runs like this:
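ER-beta-UAS-bla HEK293T (GripTite) cells in 2% charcoal-stripped FBS medium were preincubated 6 hr at 37C, dosed with compound, then stimulated with 1 nM E2 (final) for 16 hr; beta-lactamase reporter read by B/G FRET fluorescence after 2 hr substrate loading.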

The nature of assay [4]: qHTS assay to identify small molecule agonists of the androgen receptor (AR) signaling pathway in the presence of an antagonist - cell viability counter screen (AID 1259379).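 Note: MDA-kb2 human breast cancer cells carrying an MMTV luciferase reporter; series mostly up to about 92 µM; nearly all actives have a fitted effect of over 25% in size.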 In short, it runs like this:
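MDA-kb2 cells (MMTV-luciferase, AR/GR), 3,000/well, 5 h attachment, then 3.0 µM nilutamide (final) and compounds at 15 concentrations. Viability by CellTiter-Fluor fluorescence after 16 h at 37 °C, 0% CO2, in the reporter wells.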

A short description of assay [5]: qHTS assay to identify small molecule agonists of the estrogen receptor beta (ER-beta) signaling pathway - cell viability counter screen (AID 1259380). Note: nearly all actives have a fitted effect of over 30% in size. In short, it runs like this: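 ER-beta-UAS-bla HEK293T cells in medium with 2% charcoal-stripped FBS, pre-incubated 6 hr, then treated 16 hr at 37C. Cytotoxicity read in the same wells by CellTiter-Glo luminescence after 30 min at room temperature.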

Assay [6] can be described thus: qHTS assay to identify small molecule antagonists of the estrogen receptor beta (ER-beta) signaling pathway - cell viability counter screen (AID 1259382). Note: series mostly up to about 92 µM; nearly all actives have a fitted effect of over 55% in size. The gist of the method: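 ER-beta-UAS-bla HEK293T cells in 2% charcoal-stripped FBS medium, treated with compound plus 1 nM 17-beta-estradiol for 16 h at 37C. Viability read by CellTiter-Glo luminescence after 30 min at room temperature in the same wells.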

In assay [7] the target is Estrogen receptor (Homo sapiens) (UniProt P03372). The assay can be described thus: qHTS assay to identify small molecule agonists of the estrogen receptor alpha (ER-alpha) signaling pathway in the presence of an antagonist (AID 1259383; calls by dose curve; note: top concentration of the series differs between compounds; nearly all actives have a fitted effect of over 15% in size). In short, it runs like this:
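VM7Luc4E2 cells express endogenous full-length ER-alpha with an ERE-luciferase reporter and were hormone-deprived for 5 days. Compounds at 15 concentrations were added with 10.0nM ICI-182,780 for 22hr at 37C. Luminescence was read with ONE-Glo.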

The nature of assay [8]: qHTS assay to identify small molecule agonists or antagonists of the thyroid stimulating hormone receptor (TSHR) signaling pathway - wild type cell line counter screen (AID 1259384; calls by dose curve). The gist of the method: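 Wild-type HEK293 cells were plated 18 h at 37 C/5% CO2, pin-dosed with compound plus Ro20-1724 medium, held 30 min at room temperature, then given cAMP-d2 and anti-cAMP-cryptate; fluorescence was read after 1 h. Fifteen concentrations, triplicate.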

Assay [9] has as its target Thyrotropin receptor (Homo sapiens) (UniProt P16473). Briefly: qHTS assay to identify small molecule antagonists of the thyroid stimulating hormone receptor (TSHR) signaling pathway (AID 1259385; calls by dose curve; note: nearly all actives have a fitted effect of over 20% in size). The gist of the method: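 TSHR-HEK293 cells were plated and held 18 h at 37C/5% CO2, then given compound plus Ro20-1724 and stimulated with TSH at 1.5 ng/mL final. After 30 min at room temperature, cAMP was detected with cAMP-d2/anti-cAMP-cryptate (1 h) by fluorescence.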

The nature of assay [10]: qHTS assay to identify small molecule agonists of the estrogen receptor alpha (ER-alpha) signaling pathway in the presence of an antagonist - cell viability counter screen (AID 1259386).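 Note: series mostly up to about 92 µM; cells exposed to compounds for 22 h at 37 °C before the viability read; nearly all actives have a fitted effect of over 30% in size.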 In short, it runs like this: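 Cell viability in VM7Luc4E2 cells (endogenous full-length ER-alpha) measured by CellTiter-Fluor fluorescence in the same wells as the luciferase screen. Cells pre-cultured 5 days in charcoal-stripped serum, then treated 22 h with compounds at 15 concentrations plus 10.0nM ICI-182,780.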

The target in assay [11] is Progesterone receptor (Homo sapiens) (UniProt P06401). Briefly: qHTS assay to identify small molecule agonists of the progesterone receptor (PR) signaling pathway (AID 1346784; calls by dose curve; note: nearly all actives have a fitted effect of over 30% in size). In short, it runs like this: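 Using charcoal-stripped serum (2%) to limit endogenous steroids, PR-UAS-bla HEK 293T cells received compounds for 16 hr at 37C after 6 hr plating; beta-lactamase FRET fluorescence was recorded following 2 hr substrate loading at room temperature.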

Assay [12] shares this target. Briefly: qHTS assay to identify small molecule antagonists of the progesterone receptor (PR) signaling pathway (AID 1346795; active = well fitted inhibition curve with a large enough effect in the signal ratio in the repeat runs, not every such curve was filed as active; the % refers to the signal ratio). In short, it runs like this: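 Inhibition of R5020-induced (1 nM final) beta-lactamase reporter signal in PR-UAS-bla HEK293T cells was scored by FRET fluorescence after overnight (16 hr) compound treatment.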
Assay [13] in a line: qHTS assay to identify small molecule antagonists of the progesterone receptor (PR) signaling pathway - cell viability counter screen (AID 1346798). Note: series mostly up to about 92 µM; nearly all actives have a fitted effect of over 50% in size. The gist of the method: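 ATP content as viability readout: CellTiter-Glo luminescence, 30 min room temperature, in PR-UAS-bla HEK293T cells after 16 hr compound/R5020 treatment at 37C and 5% CO2.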
The nature of assay [14]: qHTS assay to identify small molecule agonists of the progesterone receptor (PR) signaling pathway - cell viability counter screen (AID 1346799; calls by dose curve; note: nearly all actives have a fitted effect of over 45% in size). In short, it runs like this:
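Cytotoxicity in PR-bla HEK293T cells: 16 h compound, 37C; CellTiter-Glo added post-FRET read; luminescence after 30 min RT.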

Assay [15] can be described thus: qHTS assay to identify small molecule antagonists of the TGF-beta/Smad signaling pathway - cell viability counter screen (AID 1346824). Note: nearly all actives have a fitted effect of over 50% in size. In short, it runs like this:
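SBE-bla HEK 293T cells were plated overnight at 37 C, then given compounds in DMSO plus TGF-beta1 (added as 0.25 ng/mL solution) for 5 hr. After the bla read, CellTiter-Glo was added to the same wells and luminescence read after 30 min at room temperature.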

Assay [16] is described as follows: qHTS assay to identify small molecule agonists of the TGF-beta/Smad signaling pathway - cell viability counter screen (AID 1346829). Note: top concentration of the series differs between compounds; nearly all actives have a fitted effect of over 45% in size. The gist of the method:
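Compound-treated SBE-bla HEK 293T cells (5 hr, 37 C) were assessed for viability with CellTiter-Glo in parallel with the reporter read.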

Assay [17] is described as follows: qHTS assay to identify small molecule agonists of the TGF-beta/Smad signaling pathway (AID 1346859; active = well fitted activation curve with a large enough effect in the signal ratio in the repeat runs, not every such curve was filed as active; the % refers to the signal ratio; note: series mostly up to about 77 µM). In short, it runs like this: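 Stable Smad binding element-beta-lactamase HEK 293T cells; 5 hr compound exposure at 37 C under 5% CO2; 2 hr room-temperature substrate step; fluorescence excited at 405 nm, collected at 460 nm and 530 nm.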
Assay [18] deals with Thyrotropin-releasing hormone receptor (Homo sapiens) (UniProt P34981). Briefly: qHTS assay to identify small molecule antagonists of the thyrotropin-releasing hormone receptor (TRHR) signaling pathway (AID 1346877; active = well fitted inhibition curve with a large enough effect in the repeat runs, not every such curve was filed as active; note: series mostly up to about 51 µM). In short, it runs like this: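 TRHR-expressing HEK293 cells loaded with calcium dye for 2 h at 37 C; compounds pre-incubated 5 min at room temperature before TRH challenge at 1 nM final. Intracellular calcium fluorescence read kinetically for 3 min; 15 concentrations in triplicate.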

Assay [19] has the same target. The assay can be described thus: qHTS assay to identify small molecule agonists of the thyrotropin-releasing hormone receptor (TRHR) signaling pathway (AID 1346891; calls by dose curve; note: series mostly up to about 58 µM). The gist of the method:
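In 1536-format, 1500 TRHR-Hek293 cells per well grew 18 h, took up calcium dye for 2 h at 37 °C, received compound, and were read kinetically; 15-point titrations, triplicates.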

Where “and” joins values, the source holds several entries; their conditions need not be identical. Equal values may be shown once. Inconclusive results are not listed. The source holds several records for some structures; these can differ, active in one and inactive in another. Calls of active or inactive are those of the source. Unless noted, calls come from the whole dose curve; as a rule, active = well fitted curve in the direction sought with a large enough effect in the repeat runs; inconclusive = weak or mixed curves; inactive = no such curve, though single readings can be large; an effect the other way counts as inactive or inconclusive.

Sequence of Progesterone receptor (Homo sapiens) (P06401 whole entry, looked up): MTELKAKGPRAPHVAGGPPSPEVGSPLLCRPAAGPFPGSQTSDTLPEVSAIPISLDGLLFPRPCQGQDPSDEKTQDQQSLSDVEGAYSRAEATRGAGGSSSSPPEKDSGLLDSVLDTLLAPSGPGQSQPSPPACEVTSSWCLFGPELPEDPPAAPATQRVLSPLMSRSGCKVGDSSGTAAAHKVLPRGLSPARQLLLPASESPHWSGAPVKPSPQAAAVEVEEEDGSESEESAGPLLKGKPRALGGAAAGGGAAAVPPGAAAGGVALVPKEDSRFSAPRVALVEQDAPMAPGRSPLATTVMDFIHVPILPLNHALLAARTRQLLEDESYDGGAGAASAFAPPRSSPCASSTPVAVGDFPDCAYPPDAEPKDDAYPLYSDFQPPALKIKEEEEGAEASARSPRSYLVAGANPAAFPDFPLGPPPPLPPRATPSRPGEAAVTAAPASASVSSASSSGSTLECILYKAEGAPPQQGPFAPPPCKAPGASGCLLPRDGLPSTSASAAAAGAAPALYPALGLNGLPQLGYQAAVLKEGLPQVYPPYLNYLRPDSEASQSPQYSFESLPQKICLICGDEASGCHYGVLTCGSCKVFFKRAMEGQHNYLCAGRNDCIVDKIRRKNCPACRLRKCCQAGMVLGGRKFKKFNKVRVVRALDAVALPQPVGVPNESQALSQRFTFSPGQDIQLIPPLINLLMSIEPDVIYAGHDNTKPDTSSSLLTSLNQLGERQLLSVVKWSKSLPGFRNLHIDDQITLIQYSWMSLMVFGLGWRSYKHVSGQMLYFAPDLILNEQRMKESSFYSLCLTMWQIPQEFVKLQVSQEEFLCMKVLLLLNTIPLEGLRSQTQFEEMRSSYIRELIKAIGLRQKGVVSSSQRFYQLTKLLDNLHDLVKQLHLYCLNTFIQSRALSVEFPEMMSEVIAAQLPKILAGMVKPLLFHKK
Sequence of Thyrotropin-releasing hormone receptor (Homo sapiens) (P34981 whole entry, looked up): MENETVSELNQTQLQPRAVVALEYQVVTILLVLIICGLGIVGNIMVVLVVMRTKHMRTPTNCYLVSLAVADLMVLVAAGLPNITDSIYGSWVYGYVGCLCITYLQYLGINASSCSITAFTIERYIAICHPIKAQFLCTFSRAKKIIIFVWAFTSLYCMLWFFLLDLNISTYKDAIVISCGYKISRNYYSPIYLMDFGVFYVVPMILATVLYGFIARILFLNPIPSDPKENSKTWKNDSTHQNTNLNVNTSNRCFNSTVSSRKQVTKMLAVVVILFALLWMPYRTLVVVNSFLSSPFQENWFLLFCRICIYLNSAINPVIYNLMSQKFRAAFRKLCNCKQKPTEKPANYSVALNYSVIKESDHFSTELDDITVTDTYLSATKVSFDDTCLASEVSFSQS
Sequence of Thyrotropin receptor (Homo sapiens) (P16473 whole entry, looked up): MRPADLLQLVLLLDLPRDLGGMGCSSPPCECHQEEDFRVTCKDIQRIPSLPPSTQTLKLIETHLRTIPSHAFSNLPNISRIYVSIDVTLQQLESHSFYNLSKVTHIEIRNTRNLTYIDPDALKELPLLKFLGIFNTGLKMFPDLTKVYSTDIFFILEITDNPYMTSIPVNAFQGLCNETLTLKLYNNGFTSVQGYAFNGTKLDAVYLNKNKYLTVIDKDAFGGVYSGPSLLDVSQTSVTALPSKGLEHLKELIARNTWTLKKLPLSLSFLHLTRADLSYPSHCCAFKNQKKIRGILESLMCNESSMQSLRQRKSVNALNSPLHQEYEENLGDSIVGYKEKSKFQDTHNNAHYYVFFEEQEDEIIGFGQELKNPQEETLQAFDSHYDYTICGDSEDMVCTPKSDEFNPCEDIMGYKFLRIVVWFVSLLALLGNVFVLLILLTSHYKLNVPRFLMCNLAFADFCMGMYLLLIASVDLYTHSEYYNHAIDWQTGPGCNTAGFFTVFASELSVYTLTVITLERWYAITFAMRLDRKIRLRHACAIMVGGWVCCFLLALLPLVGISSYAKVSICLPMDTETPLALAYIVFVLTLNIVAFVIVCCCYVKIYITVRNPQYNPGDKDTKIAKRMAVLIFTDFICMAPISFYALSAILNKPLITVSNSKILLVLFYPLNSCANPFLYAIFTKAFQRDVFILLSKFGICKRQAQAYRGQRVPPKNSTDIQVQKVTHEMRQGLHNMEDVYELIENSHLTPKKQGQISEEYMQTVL
Sequence of Estrogen receptor beta (Homo sapiens) (Q92731 whole entry, looked up): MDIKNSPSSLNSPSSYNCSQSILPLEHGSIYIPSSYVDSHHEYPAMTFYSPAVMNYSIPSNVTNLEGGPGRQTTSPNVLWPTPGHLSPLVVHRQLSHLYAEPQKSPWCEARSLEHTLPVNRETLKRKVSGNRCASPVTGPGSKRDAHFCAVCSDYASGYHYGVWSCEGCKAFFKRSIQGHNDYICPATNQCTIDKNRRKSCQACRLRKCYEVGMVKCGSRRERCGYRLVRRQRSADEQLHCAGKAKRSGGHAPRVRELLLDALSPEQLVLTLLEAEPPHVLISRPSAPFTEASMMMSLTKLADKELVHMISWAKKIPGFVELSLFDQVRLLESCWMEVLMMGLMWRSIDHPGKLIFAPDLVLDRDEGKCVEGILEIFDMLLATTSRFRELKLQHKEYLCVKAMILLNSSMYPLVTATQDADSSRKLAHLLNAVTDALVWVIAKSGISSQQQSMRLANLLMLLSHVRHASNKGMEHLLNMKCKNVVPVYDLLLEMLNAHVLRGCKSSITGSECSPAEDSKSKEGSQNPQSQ
Sequence of Estrogen receptor (Homo sapiens) (P03372 whole entry, looked up): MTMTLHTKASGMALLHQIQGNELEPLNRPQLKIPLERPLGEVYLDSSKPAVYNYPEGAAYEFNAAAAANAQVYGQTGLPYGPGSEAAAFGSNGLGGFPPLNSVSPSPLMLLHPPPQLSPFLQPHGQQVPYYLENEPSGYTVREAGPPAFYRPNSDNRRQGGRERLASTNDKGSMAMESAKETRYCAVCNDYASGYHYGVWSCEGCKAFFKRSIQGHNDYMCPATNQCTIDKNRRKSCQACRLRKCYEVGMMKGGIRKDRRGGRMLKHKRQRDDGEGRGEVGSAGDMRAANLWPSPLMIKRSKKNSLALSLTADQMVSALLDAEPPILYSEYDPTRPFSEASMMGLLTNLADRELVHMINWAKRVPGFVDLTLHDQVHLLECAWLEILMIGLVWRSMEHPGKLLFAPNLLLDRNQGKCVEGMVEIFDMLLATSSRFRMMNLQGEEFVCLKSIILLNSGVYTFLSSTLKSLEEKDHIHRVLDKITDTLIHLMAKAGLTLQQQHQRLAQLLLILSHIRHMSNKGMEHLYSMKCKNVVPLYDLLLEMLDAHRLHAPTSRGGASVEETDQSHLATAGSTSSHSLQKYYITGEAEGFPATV

`O=C(Cl)c1ccc(C(=O)Cl)cc1`: the Potency entry in [1], in assay [2], in assay [3], in assay [4], in assay [5] and in assay [6] was “inactive” throughout. Besides, the Potency result in [7], in assay [8], in [9], in assay [10], in [11] and in [12] was “inactive” throughout. Also, the Potency entry in assay [13], in assay [14], in assay [15], in assay [16], in assay [17] and in assay [18] was “inactive” in each case. Besides, in assay [19], the result was inactive.
`CC(C)=CCC/C(C)=C/C=O`: the Potency entry in assay [1], in assay [2], in [3], in [4], in assay [5] and in assay [6] was “inactive” each time. The Potency entry in assay [7], in [9], in [10], in assay [11], in [12] and in assay [13] was “inactive” throughout. The Potency entry in assay [14], in assay [15], in assay [16] and in assay [17] was “inactive” each time.
In the case of `C[Si](C)(C)N[Si](C)(C)C`, the Potency result in assay [1], in [2], in assay [3], in [4], in assay [5] and in [6] was “inactive” in each case. For the same molecule, the Potency entry in [7], in assay [9], in assay [10], in assay [11], in assay [12] and in [13] was “inactive” each time. For the same molecule, the Potency result in assay [14], in [15], in assay [16] and in assay [17] was “inactive” in each case.
Consider `Cc1ccncc1`, for which the Potency result in assay [1], in assay [2], in [3], in assay [4], in [5] and in assay [6] was “inactive” in each case. Also, the Potency result in [7], in assay [8], in [9], in assay [10], in assay [11] and in [12] was “inactive” throughout. Besides, the Potency entry in [13], in assay [14], in assay [15], in assay [16], in [17] and in [18] was “inactive” throughout. For the same molecule, in assay [19], the molecule was called inactive.
Turning to `Cc1cc(C)cc(O)c1`, in assay [1], the Potency was 1090 nM (active). For the same molecule, the Potency result in assay [2], in assay [3], in assay [4], in assay [5], in [6] and in [7] was “inactive” throughout. Further, the Potency result in [8], in [9], in [10], in assay [11], in [12] and in assay [13] was “inactive” each time. In addition, the Potency entry in assay [14], in assay [15], in assay [16], in [17] and in [18] was “inactive” each time. Moreover, the result in assay [19] was inactive.
In the case of `COc1cc(NC(=O)CC(C)=O)c(OC)cc1Cl`, the Potency entry in assay [1], in assay [2], in assay [3], in [4], in [5] and in assay [6] was “inactive” each time. Besides, the Potency entry in assay [7], in [8], in assay [9], in assay [10], in assay [11] and in assay [12] was “inactive” in each case. Also, the Potency result in assay [13], in assay [14], in assay [15], in [16], in [17] and in assay [18] was “inactive” throughout. Moreover, in assay [19], the call was inactive.
For the molecule `N#CCC(=O)O`, the Potency entry in [1] was “inactive and 54.5 µM (active)”. In addition, the Potency result in assay [2], in assay [3], in [4], in assay [5], in assay [6] and in [7] was “inactive” in each case. The Potency result in [9], in assay [10], in assay [11], in assay [12], in [13] and in assay [14] was “inactive” in each case. Moreover, the Potency entry in assay [15], in [16], in assay [17] and in assay [18] was “inactive” throughout. Besides, the molecule was classed as inactive in [19].
Regarding `C=CC(C)(C)C`, the Potency entry in assay [1], in [2], in assay [3], in assay [4], in [5] and in [6] was “inactive” throughout. In addition, the Potency entry in assay [7], in assay [8], in assay [9], in [10], in assay [11] and in [12] was “inactive” throughout. Also, the Potency entry in [13], in assay [14], in [15], in assay [16] and in [17] was “inactive” each time.
